# Source: ChEMBL document CHEMBL1157539, “Thousands of chemical starting points for antimalarial lead identification” (Nature, 2010)
# The full ranking holds about 13,000 compounds; the median of “IFI” is about 4, and the highest 2% start at about 17. This excerpt belongs to a sample that is enriched for the highest values.
# Assay: GSK_TCMDC: Inhibition Frequency Index (IFI). The number of non-kinase HTS assays where a compound showed > 50 % inhibition, expressed as a percentage of the number of such assays in which the compound was tested
# Format: functional
row,Compound,IFI [%]
1,Cc1cc(-c2cccc(CNC3CCN(C)CC3)c2)ccc1S(=O)(=O)NC1CCC1,7.48
2,CC(C)COc1ccc(Cl)cc1Cc1ccc(-c2nc3ccc(Cl)cc3[nH]2)o1,19.1
3,CCN(CC)/C(=N/C(=N)NCc1ccc(Cl)cc1)NCCCCCCN/C(=N\C(=N)NCc1ccc(Cl)cc1)N(CC)CC,15.1
4,CCCNCc1ccc(-c2ccc(CN(CC3CCCO3)C(=O)C3CC(=O)c4ccccc43)cc2)nc1 (stereo unspecified),1.41
5,CC(C)C[C@H](Nc1ccnc(NCC2CCCCC2)n1)C(=O)NCCc1ccccc1,8.89
6,Oc1ccc(CCNc2nc(NCc3ccccc3-c3ccc(C(F)(F)F)cc3)nc(N3CCCNCC3)n2)cc1,14.9
7,COc1cc(NCCCCNc2ccc(Cl)c(Cl)c2)nc2ccccc12,26.5
8,COc1ccc(OCCCON2C(=N)N=C(N)NC2(C)C)cc1,2.88
9,CC(CN(C)C)C(=O)Nc1ccc(-c2ccc(-c3nc4cc(C(F)(F)F)ccc4[nH]3)cc2)cc1 (stereo unspecified),3.6
10,CC(C)CCCC(C)(C)NC[C@@H](O)[C@H](Cc1ccccc1)NC(=O)c1cccc(OCC2CC2)c1,18.6
11,Cc1cc(NC2CCN(Cc3ccccc3)CC2)nc(NCCCCc2ccccc2)n1,10.6
12,CCn1c(C(C)C)cc2c3c(N)nc(N)nc3ccc21,2.88
13,CCCCCCC(N)c1ccc(OCCCOc2ccc(C(N)CCCCCC)cc2)cc1 (stereo unspecified),24.5
14,CNCCNCc1cccc(-c2ccc(-c3nc4cc(C(F)(F)F)ccc4[nH]3)s2)c1,8
15,COc1cc2cc(C(=O)Nc3ccccc3)c(N)nc2cc1OC,1.28
16,COc1cccc(NC(=O)Nc2ccc(-c3oc(C(=O)NCC(c4ccccc4)N(C)C)cc3-c3ccncc3)cc2)c1 (stereo unspecified),6.85
17,COc1ccc2ccccc2c1CCCCN1CCN(CC(c2ccc(F)cc2)N2CCC2)CC1 (stereo unspecified),18.4
18,COc1ccc(/N=C(\N)Nc2ccccc2)nc1Cc1ccccc1,30.2
19,O=C(Nc1ccc(C(=O)Nc2ccc(C3=NCCN3)cc2)cc1)Nc1ccc(C2=NCCN2)cc1,5.84
20,CCN(CC)CCN(Cc1ccc(-c2ccc(C(F)(F)F)cc2)cc1)C(=O)Cn1c(/C=C/c2ccco2)nc(=O)c2ccccc21,5.52
21,COc1ccccc1-n1ccnc1SCC(=O)Nc1cccc(C(F)(F)F)c1,5.93
22,O=C(Nc1cc(C(F)(F)F)cc(C(F)(F)F)c1)Nc1ccc(Cl)c(Cl)c1,19.1
23,Cc1cccc(C)c1N1CCN(C2CCC(NC(=O)c3cc4ccccc4[nH]3)CC2)CC1 (stereo unspecified),13.2

row,Compound,IFI [%]
1,CN(Cc1cccc(F)c1)C1CCN(c2cc(NC(=O)c3ccc(F)cc3)ccn2)CC1,0
2,O=C(Cn1c(CCc2cccc(F)c2F)nc(=O)c2ccccc21)N(Cc1ccc(-c2ccc(C(F)(F)F)cc2)cc1)C1CCN(C2=NCCS2)CC1,12.5
3,O=C(/C=C/c1ccc(Cl)cc1)NCCCCCN1CCCN(C(=O)Nc2ccc(Cl)c(C(F)(F)F)c2)CC1,14.3
4,COc1ccc(CNC(=O)c2cnc3c(O)cccc3c2Nc2cccc(NC(=O)c3ccc(Cl)c(Cl)c3)c2)cc1,7.81
5,COc1ccc(NC(=O)c2ccc(-c3ccc(-c4cccnc4)cc3)c(C)c2)cc1OCCN(C)C,6.9
6,COc1ccc2c(=NN=Cc3ccc(OC)c4ccccc34)cc(C)[nH]c2c1,2.14
7,Oc1ccc(CCNc2nc(NCc3ccccc3-c3ccccc3)nc(N3CCCNCC3)n2)cc1,18.2
8,CCN(CC)CCCCCNc1c2ccc(Cl)cc2nc2ccc(OC)cc12,8.03
9,COc1ccc(CCCN2C(=O)C(c3ccccc3)(c3ccccc3)N=C2N)cc1,8.65
10,Clc1ccc(OCCC2CCN(CCCCCCCN3CCC(CCOc4ccc(Cl)c(Cl)c4)CC3)CC2)cc1Cl,18.6
11,CCOC(=O)c1cc(C(=O)NCCCCN2CCC(c3cn(C)c4ccccc34)CC2)ccc1-c1ccc(C(F)(F)F)cc1,5.31
12,Oc1ccc(CCNc2nc(NCc3ccccc3-c3cccc(Cl)c3)nc(N3CCNCC3)n2)cc1,15.4
13,O=C(/C=C/c1ccc(Cl)c(Cl)c1)NCCCCCN1CCCC(CNC(=O)Nc2ccc(C(F)(F)F)cc2)C1 (stereo unspecified),17.7
14,CCCCSc1ccc(CNCCCCCCNCc2ccc(SCCCC)c3ccccc23)c2ccccc12,14.8
15,CCCCCCCCNCc1c(O)ccc2ccccc12,7.69
16,N#Cc1ccc(CN2CCCN(Cc3cccc(NC(=O)c4ccc(-c5ccccc5)cc4)c3)CC2)cc1,8.28
17,O=C1c2cc(I)ccc2SC1c1ccccc1 (stereo unspecified),1.43
18,CC(CNC(=O)[C@H]1CNCCN1C(=O)CCCc1ccccc1)c1ccccc1 (stereo partly specified),2.84
19,C[C@@H](C(N)=O)N1CCCCC1c1ccc(OCc2cccc(F)c2)cc1 (stereo partly specified),33.8
20,Clc1ccc(OCCC2CCN(CCCCCCN3CCCCC3)CC2)cc1Cl,9.87
21,CC[C@H](C)CNC(=O)c1cccc(-c2ccc(CN3CCC(N4CCCC4)CC3)cc2)n1,9.09
22,Cc1cccc2nc(-c3cccc(-c4ccc(NC(=O)C5CCCO5)cc4)c3)[nH]c12 (stereo unspecified),5.31
23,Nc1cc(/C=C/c2ccc([N+](=O)[O-])s2)nc2ccccc12,19.2

row,Compound,IFI [%]
1,CN(c1ccc(NC(=O)Nc2cccc(Cl)c2)cc1)c1ccnc(N)n1,6.9
2,Nc1ncc(-c2ccc(NC(=O)Nc3cc(C(F)(F)F)ccc3F)cc2)c(N)n1,0
3,Cc1cccc2nc(-c3ccc(-c4ccc(CNCc5ccccc5)cc4)s3)[nH]c12,9.62
4,Nc1nccc2ccc(-c3ccc(NC(=O)Nc4cc(C(F)(F)F)ccc4F)cc3)cc12,20.2
5,N#Cc1cc(C(=O)c2cc(Cl)ccc2O)cn(-c2cc(Cl)cc(Cl)c2)c1=O,17.4
6,O=C(/C=C/c1ccc(C(F)(F)F)cc1)NCCCCCN1CCN(C(=O)Nc2ccc(Cl)c(Cl)c2)CC1,13.7
7,O=C(CNCC1CCCCC1)Nc1cc(C(F)(F)F)ccc1Cl,4.23
8,Cc1cc(N[C@@H](Cc2ccccc2)C(=O)NCc2cccs2)nc(NCC2CCCCC2)n1,16.3
9,O=C(Nc1ccc(SC(F)(F)F)cc1)Nc1ccc(Cl)c(Cl)c1,18.7
10,CN1CCC(NCc2cccc(-c3cccc(S(=O)(=O)NCc4ccccc4)c3)c2)CC1,11.2
11,CC(C)CNCc1ccc(-c2cccc(CNc3ccc4ncccc4c3)c2)cc1,8.51
12,CCCCCCCc1c(C)nc2cc(OC)ccc2c1O,0
13,O=C(Nc1cccc(CN2CCCN(CCc3ccccc3)CC2)c1)c1ccc(Cl)c(Cl)c1,3.36
14,O=C(N[C@@H](Cc1ccccc1)[C@H](O)CNCCC(F)(F)F)c1cccc(OCC2CC2)c1,6.1
15,COc1ccccc1CNc1ccnc(N2CC(Oc3ccc(F)cc3)C2)n1,4
16,CCOc1ccc2nc3cc(N)ccc3c(N)c2c1,2.08
17,CCn1c(-c2nonc2N)nc2c(-c3cccc(NC(=O)Nc4ccccc4OC)c3)ncc(OCCCN)c21,20.5
18,Oc1c(CN2CCCC(C(F)(F)F)C2)cc(Cl)c2ccccc12 (stereo unspecified),6.38
19,OCCN1CCN(Cc2ccc(-c3ccc(-c4nc5cc(F)ccc5[nH]4)cc3)cc2)CC1,8.91
20,O=C(NCCc1cccc(Cl)c1Cl)c1cnc(N2CCN(c3ccncc3)CC2)c(Cl)c1,20
21,CCN(CC)CCCN(CCCN(CC)CC)c1cc(C)nc(Nc2ccc3cc(Br)ccc3c2)n1,4.35
22,CCC(=O)NC(c1ccco1)c1cc(Cl)c2cccnc2c1O (stereo unspecified),4.35
23,Cc1ccc(OCC2CCN(c3ncc(C(=O)NC4CC4)cc3Cl)CC2)cc1,0

row,Compound,IFI [%]
1,Cc1ccc(NC(=O)c2ccc(N3CCN(c4ccncc4)CC3)cc2)cc1F,6.9
2,Oc1ccc(CCNc2nc(NCCCOc3ccccc3-c3cccc(C(F)(F)F)c3)nc(N3CCNCC3)n2)cc1,10.5
3,COc1ccccc1CNc1ccnc(NCCc2cccc(C(F)(F)F)c2)n1,16
4,Cc1ccc(C(O)CNc2ccnc(Nc3cccc(-c4csc(C)n4)c3)n2)cc1 (stereo unspecified),8.74
5,O=C(CCC1CCCCC1)NCCNc1cccc2ccccc12,1.47
6,Cc1cc(N[C@@H](Cc2ccccc2)C(=O)NCc2cccc(F)c2)nc(NCC2CCCCC2)n1,27.9
7,COc1ccc(CC2(c3ccc(F)cc3)N=C(N)N(CCCc3ccc(F)c(F)c3)C2=O)cc1 (stereo unspecified),20
8,FC(F)(F)c1ccc2[nH]c(-c3cccc(-c4cccc(CN5CCN(c6ccncc6)CC5)c4)c3)nc2c1,11.5
9,N=C(NCCCc1ccccc1)c1cccc(C(=N)NCCCc2ccccc2)n1,1.47
10,COc1ccc(Cc2nc(/N=C(\N)Nc3ccccc3)ccc2OC)cc1,22.6
11,CS(=O)(=O)c1ccc2[nH]c(-c3cc(-c4cccc(F)c4)cnc3N)nc2c1,6.45
12,c1ccc(CCNc2ccnc(Nc3ccc4[nH]nnc4c3)n2)cc1,3.23
13,CN1CCC(C(=O)Nc2cccc(-c3cccc(-c4nc5cc(F)ccc5[nH]4)c3)c2)CC1,4.24
14,FC(F)(F)c1ccccc1OCc1cc(-c2ccncc2)c(COc2ccccc2C(F)(F)F)cc1C1=CCNCC1,10.6
15,CCCCN1CCN(c2cc(NS(=O)(=O)c3cccc(C(=O)Nc4ccc(C(F)(F)F)cc4)c3)ccc2OC)CC1,3.55
16,NCC1CCCN1Cc1cccc(-c2cccc(-c3nc4cc(F)ccc4[nH]3)c2)c1 (stereo unspecified),5
17,O=C(Nc1ccc(Cl)cc1)NC1CCN(CCCCCNC(=O)C2CC2c2ccc(Cl)c(Cl)c2)CC1 (stereo unspecified),10.2
18,O=C(Nc1ccccc1)N(Cc1ccc(-c2ccc(CNC3CCCC3)cc2)cc1)C1CCN(Cc2ccccc2)CC1,4.9
19,CC(C)c1ccc(C=CC(=O)N2CCC(CCN3CCC(c4c[nH]c5ccccc45)CC3)CC2)cc1,7.19
20,Cc1ccc2[nH]c3c(NCCN(C)C)ncnc3c2c1,0
21,Oc1ccc(CCNc2nc(NCc3ccccc3-c3ccc(C(F)(F)F)cc3)nc(N3CCNCC3)n2)cc1,13.1
22,CN(C)CCCNc1ncnc2c1[nH]c1ccc(F)cc12,2.14
